Source: PubChem BioAssay (NCI)
This is part of a sample that, as a whole, favours compounds with a hit. Of some 83,000 tested, about 20% had one in any assay.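 A percent growth of 40 corresponds to 60% growth inhibition; 0 means no net growth; -100 means all cells died. Active threshold: below 10.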 The source made the active and inactive calls.

Legend:
Assay in all cases: NCI-60 one-dose screen, 48 h (100 = growth as untreated, 0 = no growth, -100 = all killed)
Details in all cases: 10 µM unless noted
[1] = tested on: NCI-H23 lung
[2] = tested on: NCI-H226 lung
[3] = tested on: NCI-H322M lung
[4] = tested on: HOP-62 NSCLC
[5] = tested on: NCI-H460 lung
[6] = tested on: HOP-92 NSCLC
[7] = tested on: NCI-H522 lung
[8] = tested on: A549/ATCC NSCLC
[9] = tested on: 786-0 renal
[10] = tested on: COLO 205 colon

Measured: growth

NCCCNc1nc2ccccc2c2c(=O)c3cccc(Cl)c3sc12
inactive: [1] 44.7% | [2] 59.6% | [3] 22.4% | [4] 19.3% | [6] 38.1% | [9] 33.6%
active: [5] -75% | [7] -48.5% | [8] -2.55% | [10] -50.6%

COc1cc(N=Nc2cc(Cc3ccc(N(C)C)cc3)c(N)cc2N(C)C)c2ncccc2c1
inactive: [2] 19.4% | [3] 11% | [4] 20%
active: [1] 1.24% | [5] -60.2% | [6] -8.54% | [7] -5.05% | [8] -45.9% | [9] -88.9% | [10] -33.7%

O=C(c1ccccc1)N1N=C(c2ccccc2)CC1c1nnc2n(Cc3ccccc3)c(=O)c3c4c(sc3n12)CCCC4 (stereo not given)
inactive: [1] 116% | [2] 110% | [3] 89.4% | [4] 98% | [5] 107% | [6] 95.3% | [7] 91.6% | [8] 89.3% | [9] 101% | [10] 117%

Fc1cnc(NC2CC2)nc1-c1cnc2ccc(N3CCOCC3)cn12
active: [1] -7.34% | [2] 0.213% | [3] 4.31% | [4] 9.8% | [5] 4.3% | [6] 1.51% | [7] -18.5% | [8] 3.21% | [10] -22.1%
inactive: [9] 11.2%

N=C(N)c1ccc(-c2ccc(-c3cncc4ccccc34)s2)s1
active: [1] -53.2% | [2] -50.6% | [3] -90.9% | [4] -84.8% | [5] -78.6% | [6] -82.6% | [7] -69.6% | [8] -85.8% | [9] -84.6% | [10] -78.1%

CCOc1ccccc1-c1cc(-c2cccs2)c(C#N)c(=O)[nH]1
inactive: [1] 86.1% | [2] 90.9% | [3] 83.9% | [4] 81.5% | [5] 93.8% | [6] 64.7% | [7] 75.5% | [8] 91.2% | [9] 92.1% | [10] 114%

COc1ccc2[nH]c(O)c(/C=c3/cc4c(c(-c5ccc(F)c(OC)c5)n3)=Nc3ccccc3-4)c2c1
inactive: [1] 61.1% | [2] 90.7% | [3] 89.1% | [4] 88.6% | [6] 57.5% | [7] 67% | [8] 52.8% | [10] 84.8%
active: [5] -21.9% | [9] -59%

CCN(CC)Cc1cccc(C(=O)OC)c1
inactive: [1] 96.6% | [2] 90.2% | [3] 106% | [4] 85.2% | [5] 103% | [6] 87.7% | [7] 101% | [8] 69% | [9] 90.7% | [10] 106%

O=c1cc(-c2ccc(Cl)cc2)[nH]c2ccccc12
inactive: [1] 83.2% | [2] 87% | [3] 92.3% | [4] 79.3% | [5] 90.8% | [6] 73.3% | [7] 80.9% | [8] 91.2% | [9] 82.4% | [10] 99.7%

CCN1C(=O)N(CC)C2Nn3c(s/c(=C\c4cccc([N+](=O)[O-])c4)c3=O)=NC21 (stereo not given)
inactive: [1] 57.7% | [2] 88% | [3] 64.3% | [4] 62.3% | [5] 23.8% | [6] 75.8% | [7] 18.5% | [8] 45.1% | [9] 36%
active: [10] 6.72%

COc1ccc(NC(=O)CSc2nc(C)c(C(C)=O)n2-c2ccc(Cl)cc2)cc1
inactive: [1] 90.6% | [2] 86.6% | [3] 100% | [4] 88.5% | [5] 102% | [6] 106% | [7] 78.1% | [8] 97.1% | [9] 106% | [10] 102%

C=CCNc1nc(NN2C(=O)c3cccc4cccc(c34)C2=O)nc(-n2cnc3ccccc32)n1
inactive: [1] 76.9% | [2] 51.8% | [3] 94.1% | [4] 60.4% | [5] 94.6% | [6] 16.5% | [7] 76.6% | [8] 86.4% | [9] 89.2% | [10] 103%

COCCc1ccc(OCC(O)CNC(C)C)cc1 (stereo not given)
inactive: [1] 98.5% | [2] 109% | [3] 99.2% | [4] 101% | [5] 107% | [6] 73.1% | [7] 93.3% | [8] 104% | [9] 97.8% | [10] 106%

N#CC1=C(c2ccc(Br)cc2)NC(SCC(=O)c2ccc(Br)cc2)NC1=O (stereo not given)
inactive: [1] 105% | [2] 97% | [3] 104% | [4] 98.6% | [5] 107% | [6] 102% | [7] 99.5% | [8] 93.8% | [9] 92.6% | [10] 116%

CCN(CC)CCCC(C)Nc1c2ccc(Cl)cc2nc2ccc(O)cc12 (stereo not given)
inactive: [1] 46.2% | [2] 39.4% | [3] 38% | [4] 42.1% | [5] 14.7% | [6] 50.3% | [7] 37% | [8] 24.4% | [9] 22.3%
active: [10] -16.4%

CC/C=C1/C(=O)C=C[C@@H]1C/C=C\CCCC(=O)O
inactive: [1] 85.5% | [2] 93.3% | [3] 113% | [4] 80.4% | [5] 97.1% | [6] 121% | [7] 24% | [8] 87.9% | [9] 102% | [10] 108%

N#Cc1c(N)nc(NCCO)nc1-c1ccc(F)cc1
inactive: [1] 96.7% | [2] 77.1% | [3] 102% | [4] 93.3% | [5] 103% | [6] 75.9% | [7] 86.6% | [8] 71.8% | [9] 97.1% | [10] 92.5%

COc1cc(/C=C/C(=O)N2CCN(C(=O)c3cc(OC)c(OC)c(OC)c3)CC2)ccc1OCCCN1C(=O)c2cccc3cccc(c23)C1=O
active: [6] -0.534%
inactive: [1] 106% | [2] 87% | [3] 100% | [4] 94.1% | [5] 82.6% | [7] 65.4% | [8] 85.3% | [9] 73.1% | [10] 116%

CC/C=C/C/C=C/C/C=C/C/C=C/C/C=C/C/C=C/CCC(=O)Nc1ccn([C@@H]2O[C@H](CO)[C@@H](O)C2(F)F)c(=O)n1
inactive: [3] 51.9% | [6] 32.1% | [7] 39.8% | [8] 17.6% | [10] 11.8%
active: [1] 1.56% | [2] 8.09% | [4] 8.82% | [5] 9.01% | [9] 0.0768%

CN(C)c1ccc(/C=C/C(=O)c2cccc(Nc3nc(Nc4ccccc4)nc(Nc4ccccc4)n3)c2)cc1
inactive: [1] 82.7% | [2] 94% | [3] 93.5% | [4] 86.5% | [5] 98.4% | [6] 46.9% | [7] 87.3% | [8] 85.6% | [9] 88.2% | [10] 81.5%

NC(=N\N=C/c1cccc([N+](=O)[O-])c1)/C(N)=N\N=C/c1cccc([N+](=O)[O-])c1
inactive: [1] 78.4% | [2] 64% | [3] 110% | [4] 10.6% | [6] 73.9% | [7] 66.9% | [8] 15.6% | [9] 109% | [10] 19.4%
active: [5] -21.5%

COc1cccc(/C=C/C(=O)c2c(C)nc3ccccc3c2/C=C/c2ccc(C)cc2)c1OC
inactive: [1] 49.7% | [2] 62.8% | [3] 82.1% | [4] 70% | [5] 26.1% | [6] 76.4% | [7] 50.5% | [8] 94.3% | [9] 74.5% | [10] 80.6%

Cc1nc2ccccc2n1CC1NC(=O)NC1=O (stereo not given)
inactive: [1] 102% | [2] 98.4% | [3] 97.7% | [4] 93.3% | [5] 107% | [6] 115% | [7] 94.9% | [8] 98.3% | [9] 101% | [10] 108%

CC1(C)OC2C(CO[Si](C)(C)C(C)(C)C)OC(n3c(I)c(C#C[Si](C)(C)C)c(=O)[nH]c3=O)C2O1 (stereo not given)
inactive: [1] 76.9% | [2] 103% | [3] 106% | [4] 99.1% | [5] 106% | [6] 98.8% | [7] 90% | [8] 94.9% | [9] 93.9% | [10] 111%

COc1ccccc1CNCCCN1C(=O)c2ccc3c4c(ccc(c24)C1=O)C(=O)N(CCCNCCCCN)C3=O
active: [1] -38.6% | [2] -56.5% | [3] -10.1% | [4] -31% | [5] -46.2% | [6] -16% | [7] -84% | [8] -65% | [9] 0.16% | [10] -81.5%

COc1ccc(-c2ccc3c(c2)sc2nc(-c4ccc(F)cc4)cn23)cc1
inactive: [1] 81.1% | [2] 80.8% | [3] 67.7% | [4] 66.3% | [5] 15.4% | [6] 65.8% | [7] 66.1% | [8] 30% | [9] 76.2%
active: [10] 1.69%
